Screens: PubChem, National Center for Advancing Translational Sciences (NCATS)
An excerpt weighted towards active compounds, which were near 19% of everything screened.
CHX counter – counter-screen for Shiga toxin inhibitors: cycloheximide protein synthesis inhibition. cell reporter, cycloheximide protein synthesis inhibition counterscreen. max response, %. hit rate 12% among 300,000. AID 2314; in the data active = max response mostly above about 13%, no sharp cut-off; inactive = mostly below about 14%; also: read at 38.3 µM for the half of the compounds with a filed dose; 0% is about no effect
Shiga toxin inh – inhibitors of Shiga toxin in Vero cells; hit rate 9.2% among 290,000; inhibition, % at 38.7 µM; Vero cells, Shiga toxin protein synthesis inhibition reporter; in the data active = inhibition mostly above about 28%, no sharp cut-off; inactive = mostly below about 43%; also: 0% is about no effect
Pf growth 48h – inhibits P. falciparum growth in the first generation, 48 h | AID 504832 | hit rate 5.9% among 310,000 | P. falciparum luciferase growth in erythrocytes, 48 h | Potency, µM (top dose mostly 28.7 µM), for inactives: at the highest dose activity change, negative = inhibition, usual class: inhibitors; also: potency is read from the fitted curve at half-maximal effect; % is scaled to controls: 0 for no effect and ±100 for the full control effect
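A one-generation exposure of luciferase-tagged malaria parasites in RPMI 1640/Albumax erythrocyte culture, 37 C and 5% CO2. Inhibition is inferred from decreased luminescence after adding detection reagent.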
Pf growth 96h – inhibits malaria parasite growth, 96 h. Potency, µM (highest dose often 28.7 µM), inactives show at the highest dose activity change, negative = inhibition, usual class: inhibitors. P. falciparum luciferase reporter growth, 96 h. AID 504834. hit rate 6.9% among 320,000; also: potency is read from the fitted curve at half-maximal effect; % is scaled to controls: 0 for no effect and ±100 for the full control effect
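Luminescence readout: decreased luciferase signal marks inhibited growth of reporter-expressing P. falciparum in infected red cells (2% hematocrit, 0.05% parasitemia final), exposed to compound two generations (96 h, 37 C, 5% CO2).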
AMA1 RON2 block – inhibitors of Plasmodium falciparum AMA1-RON2 interaction; AlphaScreen AMA1-biotinylated RON2 peptide binding; AID 720542; hit rate 0.2% among 360,000; Potency, µM (highest dose often 58.2 µM), inactives show at the highest dose activity change, negative = inhibition, most hits filed as inhibitors;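 also: potency is read from the fitted curve at half-maximal effect; 0% = vehicle wells and -100% = peptide control; nearly all actives have a fitted effect of over 45% in size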
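AMA1 (3D7) with his tag at 25 nM final met compounds first, then biotinylated RON2 peptide at 25 nM; detection used donor plus acceptor beads, 10 µg/mL apiece, read by AlphaScreen after 30 min at room temperature.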
SARS PLP yeast – inhibitors of SARS-CoV papain-like protease in yeast. Potency, µM (highest dose often 32.9 µM), for inactives: top-dose activity, positive = growth rescue, most hits filed as activators. S. cerevisiae expressing SARS-CoV PLpro, growth rescue. AID 485353. hit rate 0.19% among 330,000; calls by dose curve; also: potency is read from the fitted curve at half-maximal effect; 0% is about no effect; nearly all actives have a fitted effect of over 55% in size
Active calls of the source: *; [ ] = remark or other dose. Unless noted, calls follow the shape of the dose curve; as a rule, active = well fitted curve in the direction sought with a large enough effect; inconclusive = small, poorly fitted or top-dose-only effect, or another doubt; inactive = no such curve, though single readings can be large; an effect the other way counts as inactive or inconclusive.

`COc1ccc(NC(=O)C2(c3ccc(NC(=O)c4ccc(OC)cc4)cc3)CCCC2)cc1` gave CHX counter 0, Shiga toxin inh -13, Pf growth 48h -3%, Pf growth 96h inconclusive, AMA1 RON2 block 1% and SARS PLP yeast 11%.
CN1C(=O)C(=Cc2ccc(Sc3ccccc3)o2)C(=O)N(C)C1=O was read as CHX counter -2, Shiga toxin inh -6, Pf growth 48h 8%, Pf growth 96h 44%, AMA1 RON2 block -1% and SARS PLP yeast -1%.
`O=C1C=C(c2ccccc2)C[C@H](c2cccs2)[C@H]1n1cnc([N+](=O)[O-])c1` gave CHX counter 1, Shiga toxin inh -4, Pf growth 48h 13µM*, Pf growth 96h inconclusive, AMA1 RON2 block -1% and SARS PLP yeast -3%.
For Oc1ccc(C[C@H]2CNC(=S)N2CC2CCCN2C[C@H](Cc2ccc(O)cc2)N2C[C@H](Cc3ccccc3)N(CC3CCCCC3)C2=S)cc1 (stereo not given in full) the results were AMA1 RON2 block 50%.
`CC(C)n1c2ccccc2c2cc([N+](=O)[O-])ccc21` gave CHX counter -3, Shiga toxin inh -9, Pf growth 48h inconclusive, Pf growth 96h 4.7µM*, AMA1 RON2 block 6%[2.32 µM] and SARS PLP yeast 10%.
Screening Cc1cc(NC(=O)CCc2ccccc2)c([N+](=O)[O-])cc1C returned CHX counter 36*, Shiga toxin inh -2, Pf growth 48h 32%, Pf growth 96h 0%, AMA1 RON2 block -10% and SARS PLP yeast -2%.
O=C(NCC1COc2ccccc2O1)C1CCCN(S(=O)(=O)c2cnc[nH]2)C1 (stereo not given) was read as CHX counter -1, Shiga toxin inh 9, Pf growth 48h -5%, Pf growth 96h 160%, AMA1 RON2 block -6% and SARS PLP yeast -7%.
`O=C(Nc1ccc2c(c1)OCO2)c1ccc(Cl)cc1Cl` gave CHX counter -2, Shiga toxin inh -12, Pf growth 48h inconclusive, Pf growth 96h inconclusive, AMA1 RON2 block 2% and SARS PLP yeast 1%.
Screening CN(CC(=O)NCCCc1ccccc1)S(=O)(=O)c1ccc(Br)cc1 returned CHX counter -5, Shiga toxin inh -14, Pf growth 48h 2%, Pf growth 96h inconclusive, AMA1 RON2 block -4% and SARS PLP yeast -5%.
CCN(CC)C(=O)c1c2c(nc3ccccc13)-c1ccccc1CC2 was read as CHX counter 11, Shiga toxin inh -6, Pf growth 48h 7.4µM*, Pf growth 96h inconclusive, AMA1 RON2 block -11% and SARS PLP yeast -5%.
Screening O=C1/C(=C/c2ccc([N+](=O)[O-])cc2)CCc2ccccc21 returned CHX counter 71*, Shiga toxin inh 127*, Pf growth 48h 265%, Pf growth 96h 210% and SARS PLP yeast -3%.
O=C(NCC1CCCO1)c1cc2ccccc2o1 (stereo not given) was read as CHX counter 24*, Shiga toxin inh 24, Pf growth 48h 43%, Pf growth 96h 19%, AMA1 RON2 block 3% and SARS PLP yeast 0%.
Cc1ccc2c(c1)=C(c1sc(N(C)c3ccc(O)cc3)nc1O)C(=O)N=2 was read as CHX counter 3, Shiga toxin inh 6, Pf growth 48h inconclusive, Pf growth 96h 15%, AMA1 RON2 block 0% and SARS PLP yeast -1%.
Screening C=CCSc1nc(N)c(C(=O)Nc2ccccc2C)cc1C(N)=O returned CHX counter 1, Shiga toxin inh -7, Pf growth 48h -6%, Pf growth 96h -19%, AMA1 RON2 block 2% and SARS PLP yeast 2%.
C/C(N)=C(/C#N)C(=O)CSc1nc2ccccc2[nH]1 was read as CHX counter 35*, Shiga toxin inh 67*, Pf growth 48h 146%, AMA1 RON2 block -20% and SARS PLP yeast -1%.
Screening O=C(Nc1scc(-c2ccccc2)c1C(=O)O)c1ccccc1F returned CHX counter 22*, Shiga toxin inh 24, Pf growth 48h 5%, Pf growth 96h 20%, AMA1 RON2 block -3% and SARS PLP yeast -4%.
CCOC(=O)C(Cc1ccccc1)C(=O)Nc1ccc(N(CC)CC)cc1 (stereo not given) was read as CHX counter 5, Shiga toxin inh 2, Pf growth 48h 9%, Pf growth 96h 42%, AMA1 RON2 block inconclusive and SARS PLP yeast -4%.
Screening COC(=O)C(C)Oc1ccc(Oc2nc(Cl)ccc2Cl)cc1 (stereo not given) returned CHX counter -1, Shiga toxin inh -25, Pf growth 48h 28%, Pf growth 96h 23%, AMA1 RON2 block 16% and SARS PLP yeast -1%.
CCCC(=O)Nc1nc(-c2ccc3c(c2)OCCO3)cs1 was read as CHX counter 40*, Shiga toxin inh 93*, Pf growth 48h 75%, Pf growth 96h 97%, AMA1 RON2 block 4% and SARS PLP yeast -12%.
Screening CCCCNC(=O)CSc1nc2cc3c(cc2c(=O)n1Cc1ccco1)OCO3 returned CHX counter 4, Shiga toxin inh -7, Pf growth 48h -11%, Pf growth 96h -3%, AMA1 RON2 block -21% and SARS PLP yeast 0%.
For CCOc1ccc(NCc2cccn2-c2nnc(N3CCC(C(=O)NCCCN4CCCCC4CC)CC3)s2)cc1 (stereo not given) the results were CHX counter -1, Shiga toxin inh 12, Pf growth 48h inconclusive, Pf growth 96h inconclusive, AMA1 RON2 block -23% and SARS PLP yeast -3%.
For N#C/C(=C\c1ccncc1)C(=O)Nc1ccc(C(=O)O)cc1 the results were CHX counter -5, Shiga toxin inh -6, Pf growth 48h 0%, Pf growth 96h 4%, AMA1 RON2 block 0% and SARS PLP yeast 0%.
Cc1nnc(SCC(=O)Nc2ccc3c(c2)OCO3)o1 was read as CHX counter -3, Shiga toxin inh 11, Pf growth 48h 7%, Pf growth 96h 13µM*, AMA1 RON2 block 6% and SARS PLP yeast -2%.
`CCc1c(C)nc2cc(-c3ccc(Cl)cc3)[nH]n2c1=O` gave CHX counter 35*, Shiga toxin inh 35*, Pf growth 48h inconclusive, Pf growth 96h 0%, AMA1 RON2 block 5% and SARS PLP yeast 7%.
Cn1c(=O)c2c(nc(CN3CCN(Cc4ccccc4)CC3)n2Cc2ccc(Cl)cc2)n(C)c1=O was read as CHX counter -8, Shiga toxin inh -18, Pf growth 96h 2.6µM*, AMA1 RON2 block -5% and SARS PLP yeast -3%.
`Cc1ccc(OCC(=O)Nc2ccccc2F)cc1C` gave CHX counter 36*, Shiga toxin inh 81*, Pf growth 48h 73%, Pf growth 96h inconclusive, AMA1 RON2 block -8% and SARS PLP yeast -1%.
Screening Cc1ccccc1C(=O)Nc1nnc(SCC(=O)NC2CC2)s1 returned CHX counter 30*, Shiga toxin inh 64*, Pf growth 48h 179%, Pf growth 96h inconclusive, AMA1 RON2 block -7% and SARS PLP yeast 0%.
